# From the supplement of paper PMC3545927
# Some of the results follow. The hit rate among all sequences tested is not known here.
# Target: furin, P09958
# Experiment: furin cleavage Z-score vs untreated control; higher = more cleavage, active = 3.5 or more, inactive = 1 or less, 8 variable residues between constant flanks
# Summary of the method: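 Read counts from sequencing released DNA gave abundance for each bead-bound 8-mer peptide–cDNA fusion cut by purified furin over 7.5, 15 or 30 min. The cleavage Z-score compares log counts with furin-free reactions after lowess adjustment and median absolute deviation scaling.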
# 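Further: purified furin at 1:10 enzyme:substrate in 50 mM HEPES pH 7.5.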
# Sequence of furin, P09958 (P09958 whole entry): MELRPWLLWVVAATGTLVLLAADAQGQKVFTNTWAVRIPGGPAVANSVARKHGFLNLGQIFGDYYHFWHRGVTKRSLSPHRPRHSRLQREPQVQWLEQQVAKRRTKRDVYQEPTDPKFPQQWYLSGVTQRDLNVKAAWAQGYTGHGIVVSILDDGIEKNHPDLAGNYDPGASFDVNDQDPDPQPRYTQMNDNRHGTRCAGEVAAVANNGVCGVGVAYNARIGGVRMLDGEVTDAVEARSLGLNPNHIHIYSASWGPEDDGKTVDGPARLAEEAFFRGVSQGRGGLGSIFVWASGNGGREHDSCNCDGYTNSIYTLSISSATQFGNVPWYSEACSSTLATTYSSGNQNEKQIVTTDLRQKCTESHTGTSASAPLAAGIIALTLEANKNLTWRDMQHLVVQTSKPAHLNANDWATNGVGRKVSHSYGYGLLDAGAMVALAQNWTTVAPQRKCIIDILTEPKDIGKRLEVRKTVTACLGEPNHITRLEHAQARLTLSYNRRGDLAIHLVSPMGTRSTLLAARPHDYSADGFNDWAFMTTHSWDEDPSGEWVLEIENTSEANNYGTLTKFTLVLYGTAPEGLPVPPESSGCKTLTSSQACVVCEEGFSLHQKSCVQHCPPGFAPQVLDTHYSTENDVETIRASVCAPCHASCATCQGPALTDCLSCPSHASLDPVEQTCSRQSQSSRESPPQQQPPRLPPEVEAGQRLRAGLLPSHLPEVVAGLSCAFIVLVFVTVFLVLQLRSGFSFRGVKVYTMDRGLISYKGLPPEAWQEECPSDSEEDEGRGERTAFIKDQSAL
Sequence,furin cleavage Z-score (7.5 min),furin cleavage Z-score (15 min),furin cleavage Z-score (30 min)
CAVRCCSMSYAGNASASA [HC2013],0.204 (inactive),-0.014 (inactive),0.753 (inactive)
CAALEVVTSTAGNASASA [HC2263],0.411 (inactive),-0.918 (inactive),-0.927 (inactive)
CADSDAESYSAGNASASA [HC1350],-0.915 (inactive),-2 (inactive),-1.07 (inactive)
CAHTPCSAHLAGNASASA [HC2475],-0.788 (inactive),-1.31 (inactive),-0.643 (inactive)
CAAQKRSVGSAGNASASA [FS-2626],0.58 (inactive),0.683 (inactive),-0.853 (inactive)
CARPARSGGPAGNASASA [FS-2735],-0.759 (inactive),-1.01 (inactive),-0.741 (inactive)
CARPARSVGSAGNASASA [FS-2736],6.91 (active),7.69 (active),6.7 (active)
CARPARLVPAAGNASASA [FS-2398],-0.162 (inactive),-1.02 (inactive),-0.581 (inactive)
CARPARSVSKAGNASASA [FS-2498],4.36 (active),6.03 (active),6.77 (active)
CAEMKRKKRVAGNASASA [FS-1521],6.73 (active),7.44 (active),8.54 (active)
CAWNKRKKRQAGNASASA [FS-968],13.9 (active),14.4 (active),10.5 (active)
CAKKHKKKRVAGNASASA [FS-1538],-1.41 (inactive),-0.885 (inactive),0.391 (inactive)
CATHSRKKRQAGNASASA [FS-201],8.08 (active),7.91 (active),8.14 (active)
CASTPCSDHLAGNASASA [HC2531],0.0703 (inactive),0.929 (inactive),-0.421 (inactive)
CARPARDEGGAGNASASA [FS-2050],-0.0204 (inactive),-1.47 (inactive),-0.304 (inactive)
CARPARYRRGAGNASASA [FS-861],11.5 (active),11.1 (active),8.69 (active)

Sequence,furin cleavage Z-score (7.5 min),furin cleavage Z-score (15 min),furin cleavage Z-score (30 min)
CAKPARYRRGAGNASASA [FS-813],12.3 (active),12.4 (active),9.69 (active)
CAERGFFYTPAGNASASA [EK9],-0.00549 (inactive),-1.03 (inactive),-0.153 (inactive)
CAVVCCSMSFAGNASASA [HC2087],-0.658 (inactive),0.464 (inactive),-0.984 (inactive)
CAEKVTSTWVAGNASASA [HC2174],-0.438 (inactive),1.1,-0.0879 (inactive)
CAEGQRKRRNAGNASASA [FS-19],11.4 (active),10.7 (active),8.22 (active)
CACCRRKRRNAGNASASA [FS-1188],10.9 (active),10.1 (active),9.12 (active)
CAGCTTPCSGAGNASASA [HC1956],-0.873 (inactive),-0.658 (inactive),-0.0577 (inactive)
CAGGAARALAAGNASASA [HC233],0.841 (inactive),-0.114 (inactive),-0.813 (inactive)
CAWTPCSGSWAGNASASA [HC1828],-0.899 (inactive),-0.739 (inactive),-0.599 (inactive)
CAEVVTSEWVAGNASASA [HC2212],0.969 (inactive),-0.725 (inactive),-0.598 (inactive)
CATTPCSISWAGNASASA [HC1884],1.02,2.64,0.615 (inactive)
CARSIRSSQNAGNASASA [FS-2806],3.82 (active),4.88 (active),5.06 (active)
CARSIRSVAIAGNASASA [FS-3081],-0.459 (inactive),0.367 (inactive),2.74
CARSDRSVPSAGNASASA [FS-2236],-0.464 (inactive),-1.02 (inactive),-0.799 (inactive)
CARSIRSTGSAGNASASA [FS-1971],8.51 (active),7.83 (active),8.71 (active)
